# In the supplement of paper PMC10338343:
# ± gives the standard deviation.
# Tested on: MILI (PIWIL2) piRISC loaded with L1MC piRNA (26 nt)
# Experiment: pre-steady-state target cleavage rate (min^-1); guide: L1MC piRNA 5'p-UAACUAAAUACUAUGCAAGCUGUAGG; MIWI and MILI are mouse PIWI proteins and EfPiwi is from a freshwater sponge; tags in brackets are library labels; higher = faster piRNA-guided slicing of the target
# Conditions: auxiliary factor: 500 nM mouse GTSF1
# Summary of the method: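 In Cleave-'n-Seq, a transcribed, DNA-blocked target RNA library (0.1 nM) was combined with 1 nM active affinity-purified piRISC bearing one synthetic guide, with or without 500 nM GTSF1 partner protein. Reactions ran in HEPES–potassium acetate buffer at 33 °C for 0–8 or 0–960 min. Uncleaved targets were sequenced and normalised to depth and to weakly complementary targets, three trials were pooled, and k3 was capped at 0.0001 min^-1. The pre-steady-state cleavage rate was obtained by fitting a burst-and-steady-state model.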
row,Sequence,pre-steady-state target cleavage rate
1,UCCUGGAUGAGCUUCGAUAGUAUUUAGUAA,0.0558 ± 0.012
2,UCCUGGAUGUGCUUGCAUAGUUUAUAGUUA,0.00502 ± 0.0041
3,UCCUGGAUGUCGAAGCAUAGUAUAUAGUAA,0.012 ± 0.0042
4,UCCUGGAUGUGCUUGGAUAGAAUUUAGUUA,0.00729 ± 0.0047
5,UCCUGGAUGACCUUCCAUAGUAUUUAGUUA,0.024 ± 0.0096
6,UCCUGCUACAGCUUGCAUUGUAUUUUCAAA,0.0201 ± 0.0084
7,UCCUGGAUGAGCUUGCAUUGUUUUUAGUUA,0.0047 ± 0.0044
8,UCCUGGAACAGCUACCAUAGUAUUUAGAAA,0.0138 ± 0.0052
9,UCCUGGAUGAGCUUCCAUUGUAUUUAGUUA,0.0518 ± 0.016
10,UCCUGGAUGAGCUUGCAUAGUAUAUACAAA,0.00992 ± 0.0056
11,UCCUGGUACAGCUUGCAUAGUAUAAAGAAA,0.0207 ± 0.0082
12,UCCUGGAUGUCGAACGAUCAGUAUUUAGUUA,< 0.0001
13,UCCUGGAUGUCGAUGCUUAGUAUUUAGUAA,0.0164 ± 0.0045
14,UCCUGGAUGUCCUUGGAUACUAUUUAGUUA,0.0119 ± 0.0061
15,UCCUGGAUCAGCUUGCAUAGUAUUAUCUUA,0.0326 ± 0.0079
16,UCCUGGAUGAGCUUGCAUAGUAUAUAGAUA,0.019 ± 0.0076
17,UCCUGGAUGAGGAAGCAUAGUAUUUAGUAA,0.0509 ± 0.013
18,UCCUGGUACAGCUUGCAUAGUAUAUAGAAA,0.0845 ± 0.028
19,UCCUGGAUGUCGAUGCAUAGUAUUUAGUGUA,0.149 ± 0.045

row,Sequence,pre-steady-state target cleavage rate
1,UCCUGGAACAGCUUGCAUAGUAAUUACAAA,0.0522 ± 0.019
2,UCCUGGAACAGCUUGCAUAGUUAAUAGUUA,0.0282 ± 0.01
3,UCCUGGAUCAGCUUGCAUUGUAUUUACUUA,0.146 ± 0.027
4,UCCUGGUACAGCUUGCAUAGUAAAAACAAA,0.0104 ± 0.0051
5,UCCUGGAUGUCGUUGCAUAGUAAUUAGUAA,0.0579 ± 0.013
6,UCCUGCUACACGUUGCAUAGUAUUUACAAA,0.0287 ± 0.01
7,UCCUGGAUCAGCUUGCAUUCUAUUUAGUUA,0.0266 ± 0.0066
8,UCCUGGAUGUGCUAGCAUAGUAUUAAGUUA,0.0987 ± 0.014
9,UCCUGGUACAGCUUGCAUAGUAUUUACUAA,0.0179 ± 0.0081
10,UCCUGGAUCAGCUUGCUUAGAAUUUAGUUA,0.0318 ± 0.0073
11,UCCUCCUACAGCUUGCAUAGUAUAAUCAAA,0.122 ± 0.029
12,UCCUGGAUGUCGAAGCAUAGUAUUUAUGUUA,0.022 ± 0.0065
13,UCCUGGAUGUCGAACCAUAGUAUUUAGUUA,0.00718 ± 0.0019
14,UCCUGGAUCAGCUUGCAUAGUAUAAUCAAA,0.0782 ± 0.019
15,UCCUGGAUGUGCUUGCAAACUAUUUAGUUA,0.00852 ± 0.0038
16,UCCUGGAUCAGCUUGCAUAGUUUUUUCAAA,0.00833 ± 0.0048
17,UCCUGGAUGUGCUUGCAUUGUAUUUUGUUA,0.0555 ± 0.015
18,UCCUGGAACAGCUUGGUUAGUAUUUAGAAA,0.16 ± 0.04
